Bioassay records deposited in PubChem by The Scripps Research Institute Molecular Screening Center.
The full list was thinned out, with hits kept by preference.
TTR transcr act: activators of transthyretin transcription. SH-SY5Y TTR promoter Gaussia luciferase, luminescence; 100% = recombinant luciferase protein wells. activation, % at 16.7 µM. actives 1.3% (n = 92,000). AID 1117267;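 active means activation above the mean of all tested compounds plus 3 SD, cut at about 9.5% in these data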;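 further: cells exposed to compounds for one day before reading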
Large screens that a line does not name were inactive.

COc1cccc(C2CC(=O)Nc3cc(OC)c(OC)c(OC)c32)c1OC (centres undefined)	TTR transcr act 16
COc1cc(C#N)ccc1OCC(=O)NCCC1=CCCCC1	none
Cc1nc(SCCC(C)C)c([N+](=O)[O-])[nH]1	none
CCOC(=O)C1(C)CCCN(C(=O)c2ccc(-c3ccccc3)cc2)C1 (centres undefined)	none
COC[C@@H]1CCCN1c1cccc2c1S(=O)(=O)N(C1CC1)CCCO2	none
O=C(OCc1cn(Cc2ccccc2Cl)nn1)N1CCOCC1	none
CCOC(=O)C(=O)Nc1ccccc1C(=O)NC(C)C	none
COc1ccc(NC(=O)C(NC(=O)CNC(C)=O)c2ccc(C)cc2)cc1 (centres undefined)	TTR transcr act 29
CCOc1ccc(CCNC(=O)c2ccccn2)cc1OCC	none
Cc1cc2nc(-c3cccc(Cl)c3)c(CC(C)(C)C)n2c(C)c1Br	none
c1ccc(CNc2ncnc3c2cnn3-c2ccccc2)cc1	none
O=S(=O)(Nc1ccc(C(O)(C(F)(F)F)C(F)(F)F)cc1)c1cccs1	none
CC(C)CC(c1nnnn1Cc1ccco1)N1CCN(C2CCCC2)CC1 (centres undefined)	none
Cn1c(O)c(N=NC(=N)N)c2ccccc21	TTR transcr act 17
CC(C)(C)C(=O)NC1CCCCN(Cc2ccc(Cl)cc2)C1=O (centres undefined)	none
Cc1cccc(NC(=O)c2nc[nH]c2C(=O)N[C@@H](C)c2ccccc2)c1	none
Cc1cc(C(=O)N/N=C/C=C/c2ccccc2)n[nH]1	none
COCCNC[C@@]12CO[C@H](c3ccc(Cl)cc3)N1[C@@H](c1ccc(Cl)cc1)SC2	none
COc1ccccc1N1CCN(S(=O)(=O)CCNC(=O)C2CCCC2)CC1	none
CC[C@@H](C)[C@H](NC(=O)OCc1ccccc1)c1nnc([C@@H](NC(=O)OCc2ccccc2)[C@@H](C)CC)o1	TTR transcr act 11
COC(=O)c1cc(-c2cnc(OC)nc2OC)c(=O)n2c1CCC2	none
C#CCNC(=O)C[C@H]1C(=O)N(CCCOC)C2=CCCC[C@@]21C(=O)OCC	none
Cc1ccc(S(=O)(=O)N(C)C)cc1NC(=O)c1cccs1	none
O=C(NC12CC3CC(CC(C3)C1)C2)c1ccccc1O	TTR transcr act 9.9
CCC[C@H]1[C@@H](NC(=O)C#Cc2ccccc2)CC[C@@]23CCCN2C(=O)CCC[C@@H]13	none
CN(CCOc1ccc(-c2ccn(S(=O)(=O)c3c(Cl)cccc3Cl)n2)cc1)c1ccccn1	TTR transcr act 15
COc1ccccc1NS(=O)(=O)c1cc(NC(=O)CCNC(C)=O)ccc1C	none
Cc1cc(C)c2c(=O)[nH]c(SCc3ccccc3C)nc2n1	none
CC(=O)c1ccc(N2C(=NC(=O)C3CCCO3)SC3CS(=O)(=O)CC32)cc1 (centres undefined)	none
CN(C(=O)COC(=O)c1c[nH]c(=O)[nH]c1=O)C1CCCCC1	TTR transcr act 23
O=C(COc1ccc(S(=O)(=O)N2CCCC2)cc1Cl)NCc1ccc2c(c1)OCO2	TTR transcr act 14
Cc1ccc(N=C2SC(C(=O)Nc3ccc(OC(F)(F)F)cc3)C(N)=C2C(=O)Nc2c(C)cc(C)cc2C)cc1 (centres undefined)	TTR transcr act 9.8
CC1(c2nnnn2-c2ccc3ccccc3c2)CSCC(=O)N1C1CC1 (centres undefined)	none
Cc1ccc(SCc2nc(N)nc(Nc3ccccc3C)n2)cc1C	none
CC1(C)CC(=O)C=C(c2ccc(COC(=O)c3cccc(C(F)(F)F)c3)cc2)C1=O	none
CCOc1ccc(-n2c(SCC(N)=O)nc3c([nH]c4ccccc43)c2=O)cc1	TTR transcr act 12
O=C(N1CCC(n2nc(-c3ccccc3)oc2=O)CC1)C1(c2ccccc2)CCCC1	none
CNc1ccccc1/C(O)=C(\C#N)C(=O)NCc1cccs1	none
CC(C)(C)OC(=O)n1ccc2ccc(-c3ccc4cc[nH]c4c3)cc21	none
C/C=C\C=C/C(=O)Nc1cccc(C2=NOC3(C2)C[C@H](C(N)=O)N(C(=O)c2ccc(OC)cc2)C3)c1 (some centres undefined)	TTR transcr act 16
Cc1ccc2nc(SCC(=O)c3ccc(Cl)cc3)nc(=O)n2c1	none
COc1ccc(S(=O)(=O)N(C)C[C@H]2Oc3ccc(NC(=O)C4CC4)cc3C(=O)N([C@H](C)CO)C[C@@H]2C)cc1	TTR transcr act 12
CCOC(=O)[C@]12CCCC=C1N(CCCOC)C(=O)[C@@H]2CC(=O)NCC1CCCCC1	none
O=C(NCc1ccccc1)OC1CCC12CCC(c1ccccc1)CC2 (centres undefined)	none
Cc1ccc(NC(=O)C(=O)NNC(=O)c2ccccc2C)cc1Cl	TTR transcr act 11
O=C(O)c1ccc(/C=N/NC(=O)c2ccc(NS(=O)(=O)c3cccs3)cc2)cc1	none
Cc1cc(=O)oc2cc(OCCSc3nnc(-c4ccccc4)o3)ccc12	none
COC(=O)[C@]12C[C@H](CC(=O)N3CCSCC3)C(=O)N(Cc3ccco3)C1=C[C@H](C1CCCC1)O[C@@H]2C	none
CCCCNC(=O)C[C@H]1C[C@@]2(C(=O)OC)C(=C[C@H](C3CCCC3)O[C@@H]2C)N(Cc2ccc(Cl)cc2Cl)C1=O	none
NC(=O)c1nsc(C(=O)N(CC(=O)NC2CCCCC2)c2cccc(F)c2)c1N	none
Cc1ccc(S(=O)(=O)NC(=O)Nc2nnc(C3CC3)s2)cc1	none
CC(=O)N(Cc1ccco1)C1(C(=O)NC2CCCCC2)CCCCC1	TTR transcr act 10
C#CCNC(=O)C[C@H]1C[C@@]2(C(=O)OC)C(=C[C@H](COCc3ccccc3)O[C@@H]2C)N(Cc2ccco2)C1=O	none
CC(C)(N[C@@H](Cc1c[nH]c2ccccc12)C(=O)NCCc1c[nH]c2ccccc12)C(=O)NC1CCCCC1	none
CC(=O)N[C@@H](C)CCc1ccc(Oc2ccc(OC(C)C)nc2)cc1	none
COc1ccc(CN(C)CC(=O)Nc2ccccc2C(F)(F)F)cc1	none
CCC[C@H]1[C@@H](NC(=O)c2cccnc2)CC[C@@]23CCCN2C(=O)CCC[C@@H]13	none
CCOC(=O)c1ccc(N=Nc2c(C)[nH]n(-c3ccccc3)c2=O)cc1	none
COc1ccc2c3c([nH]c2c1)[C@]1(NCC3)C(=O)N(C)c2ccc(Cl)cc21	none
O=C(Nc1cccc(F)c1)OC1CC2CC1[C@H]1CCCCN1[C@H]2Cc1ccccc1 (some centres undefined)	none
COc1cc(CCC(=O)OCC(=O)Nc2c(C)cc(C)cc2C)cc(OC)c1OC	none
O=C(NC1CCCCN(Cc2ccc(Cl)cc2)C1=O)c1cc(-c2ccccc2)no1 (centres undefined)	none
CCOC(=O)[C@@]12CCC3=C1N(CCC3)C(=O)[C@H](CC(=O)NCCC(C)C)C2	none
Cc1ccc(N2CC(C)Cn3c2nc2c3c(=O)n(CC(=O)OCc3ccccc3)c(=O)n2C)cc1C (centres undefined)	none
Cc1ccccc1NC(=O)OCCN1CCCC12CCC(c1ccccc1)CC2 (centres undefined)	none
O=C(CSc1nc2ccccc2n1-c1ccccc1)NCC1CCCO1 (centres undefined)	none
O=C(Nc1ccc(C(O)(C(F)(F)F)C(F)(F)F)cc1)c1ccc(F)cc1Cl	none
